Among all 230,000 compounds or so, about 1,000 (0.43%) were called active. Where a call stands in place of a potency, no number is given. This is one part of a sample in which actives are shown more often than they occur. Calls come from the whole dose curve; as a rule, active = well fitted inhibition curve with a large enough effect (not every such curve was filed as active); inactive = no such curve, though single readings can be large or run the other way.
The compounds below were run against Guanine nucleotide-binding protein G(i) subunit alpha-1 (Homo sapiens) (UniProt P63096) (assay: qHTS Assay for Inhibitors of RGS12 GoLoco Motif Activity (Red Fluorophore)). Settings: Gai1:RGS12 GoLoco peptide FP, rhodamine, 10 min; series mostly up to 61.6 µM.
Chain of Guanine nucleotide-binding protein G(i) subunit alpha-1 (Homo sapiens) (P63096 whole entry, looked up): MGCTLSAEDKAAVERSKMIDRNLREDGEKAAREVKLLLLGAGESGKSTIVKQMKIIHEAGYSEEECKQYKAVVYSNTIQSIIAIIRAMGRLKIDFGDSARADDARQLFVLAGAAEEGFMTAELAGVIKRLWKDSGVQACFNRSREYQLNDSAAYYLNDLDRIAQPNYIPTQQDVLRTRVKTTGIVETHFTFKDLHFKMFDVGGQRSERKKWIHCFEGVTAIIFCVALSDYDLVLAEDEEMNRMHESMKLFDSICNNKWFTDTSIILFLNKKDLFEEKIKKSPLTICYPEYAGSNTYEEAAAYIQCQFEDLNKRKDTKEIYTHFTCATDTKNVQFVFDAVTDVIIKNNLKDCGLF
Description: Assay Submitter: Siderovski, David P, University of North Carolina at Chapel Hill
Screening Center PI: Austin, C.P.
Screening Center: NIH Chemical Genomics Center [NCGC]
G-protein-coupled receptors (GPCRs) are major targets for drug discovery. The regulator of G-protein signaling (RGS)-protein family has important roles in GPCR signal transduction. RGS proteins contain a conserved RGS-box, which is often accompanied by other signaling regulatory elements. RGS proteins accelerate the deactivation of G proteins to reduce GPCR signaling; however, some also have an effector function and transmit signals. Combining GPCR agonists with RGS inhibitors should potentiate responses, and could markedly increase the agonist's regional specificity. The diversity of RGS proteins with highly localized and dynamically regulated distributions in brain makes them attractive targets for pharmacotherapy of central nervous system disorders. […] A complex of Gai1 and fluorescently labeled G-alpha-binding peptide (the "GoLoco motif") derived from RGS12 is incubated with library members. Inhibitors of the binding are detected by a decrease in the fluorescence polarization (FP) of the fluorophore. Protein was supplied by Prof. David Siderovski, University of North Carolina at Chapel Hill.
Assay Buffer: 10 mM Tris-HCl, 150 mM NaCl, 0.1 mM GDP (prepared fresh), and 0.05% NP40 at pH 7.5.
15 nM Rhodamine labeled peptide/25 nM protein in columns 1, 2, 5 - 48. Titration of unlabeled peptide control ([H][…][NH2], custom synthesized and HPLC-purified by Tufts University Core Facility) from 20 mM, then 1:2 dilution, 16-point in duplicate, pin-transferred to column 2, rows 1 to 32. Column 1 is neutral.
Rhodamine-labeled peptide (Rhodamine-[…]-NH2) was custom-synthesized and HPLC-purified by Invitrogen (Carlsbad, CA).
Four uL of reagents were dispensed to 1536-well Greiner black solid-bottom plates. Compounds and controls (23 nL) were transferred via Kalypsys PinTool. The plates were incubated for 10 min at room temperature, and then read on ViewLux (Perkin-Elmer) High-throughput CCD imager using BODIPY for the rhodamine-labeled decapeptide probe. During dispense, reagent bottles were kept submerged into 4 deg C water bath and all liquid lines were covered with aluminum foil to minimize probe and protein degradation. All screening operations were performed on a Kalypsys robotic system (Kalypsys, Inc., San Diego, CA) containing one RX-130 and two RX-90 anthropomorphic robotic arms.
Note: nearly all actives have a fitted effect of over 30% in size.
Potency is the fitted concentration of half-maximal effect.

SMILES | Potency | activity, negative = inhibition
COc1ccc(C)cc1-n1nnnc1SCc1nc2ccccc2c(=O)[nH]1 | inactive | 
Cc1ccc(-c2csc(NC(=O)Cn3[nH]c(=O)c4ccccc4c3=O)n2)cc1 | inactive | 
CCO[C@H]1OC(C(=O)NCc2ccccc2)=C[C@@H](c2coc3ccccc3c2=O)[C@@H]1CCCO | inactive | 
CC1=C/C(=N\OS(=O)(=O)c2ccccc2)C=CC1=O | 28.2 µM (active) | 
COc1cc(C(=O)NCc2ccc3c(c2)cc(C)n3C)cc(OC)c1OC | inactive | 
CCOC(=O)C1(CC2CCCCO2)CCN(Cc2nc(-c3cccs3)oc2C)CC1 (centres undefined) | inactive | 
Clc1ccc(CSc2nnc3c(n2)[nH]c2ccccc23)cc1 | inactive | 
Cc1ccc(Nc2cc(C)nc3c(C)ccc([N+](=O)[O-])c23)cc1 | inactive | 
CCCc1ccc(-c2c(C)sc(NC(=O)c3ccnn3C)c2C#N)cc1 | inactive | 
Cc1ccccc1CC1(CO)CCCN(Cc2ccc3c(c2)OCCO3)C1 (centres undefined) | inactive | 
CC(=O)c1ccc(OCCN2CCOCC2)cc1 | inactive | 
C=C(C(C)=O)C(O)c1ccc([N+](=O)[O-])cc1 (centres undefined) | inactive | 
C=C1O[C@@](CO)(n2cnc3c(N)ncnc32)[C@H](O)[C@@H]1O | inactive | 
Oc1ccc(CNc2ccccc2O)cc1 | inactive | 
CCOc1ccc(C(O)Cn2c(=N)n(CCN3CCCCC3)c3ccccc32)cc1 (centres undefined) | inactive | 
O=c1[nH]c2c(c(=O)n1Cc1ccccc1)CCC2 | inactive | 
Cc1ccc(NC(=O)CN2CCCCC2)c2c1CC(C)(C)O2 | inactive | 
Cc1cccc(N2C(=O)SC(SC(=Nc3ccccc3)Nc3ccccc3)C2=O)c1 (centres undefined) | inactive | 
CC(C)S(=O)(=O)c1csc(NC(=O)Nc2ccc(Cl)cc2)c1Cl | inactive | 
COc1cccc(-c2cc(=O)c3cc(NC(=O)c4ccc(C)cc4)ccc3[nH]2)c1 |  | 4.14% [at 88.7 µM] (inactive)
COc1ccc(-c2nc(CS(=O)CC(=O)NCc3cccnc3)c(C)o2)cc1OC (centres undefined) | inactive | 
Cn1nc(C(F)(F)F)cc1C(=O)O | inactive | 
O=[N+]([O-])c1ccc(N2CCN(CC(O)COc3ccccc3)CC2)cc1 (centres undefined) | inactive | 

SMILES | Potency | activity, negative = inhibition
CC(C)[C@@H]1NC(=O)[C@H](Cc2ccccc2)NC(=O)[C@@H](CC(=O)O)NC(=O)CNC(=O)[C@H](CCCNC(=N)N)NC1=O | inactive | 
Cc1ccccc1-c1n[nH]c(=S)n1/N=C/c1ccc(-c2ccccc2Br)o1 | inactive | 
O=C(Nc1ccc(O)cc1)c1ccccc1O | inactive | 
COc1ccc(S(=O)(=O)N2CN(CCc3ccc(OC)c(OC)c3)c3nc4ccccc4nc32)cc1 | inactive | 
Nc1ccc2nc3c(=O)[nH]c(=S)[nH]c3nc2c1 | 14.1 µM (active) | 
Cc1ccnc(SCC(N)=O)n1 | inactive | 
O=C(O)/C=C/c1ccc(OCCCF)cc1 | inactive | 
Cn1c(=O)n(Cc2ccco2)c(=N)c2c3c(sc21)CCCC3 | inactive | 
C[C@@]12CCC(=O)C=C1CC[C@H]1C2[C@@H](O)C[C@]2(C)[C@@H]1CC[C@@]2(O)C(=O)COC(=O)C1CCCC1 (some centres undefined) |  | -1.69% [at 14.2 µM] (inactive)
O=c1[nH]c2ccccc2n2c(-c3ccccc3)nnc12 | 12.6 µM (active) | 
CCOC(=O)C1=NO[C@@]2(C=C(Br)C(=O)[C@H]3O[C@H]32)C1 | inactive | 
O=C(Nc1cccc(F)c1)N1CCC2(CC1)CCN(S(=O)(=O)c1ccccc1)CC2 | inactive | 
NCCCCC(N)C(=O)O (centres undefined) | inactive | 
CCOC(=O)c1ccc(NC(=O)CSc2ncccn2)cc1 | 2.82 µM (active) | 
COc1ccc2c(-c3ccccc3)cc(SCC(=O)N(C)C3CCS(=O)(=O)C3)nc2c1 (centres undefined) | inactive | 
Cc1ccc(C2=C/C(=C\c3cccnc3)C(=O)O2)cc1 | 0.794 µM (active) | 
Cc1nn(-c2cc(Cl)ccc2N)c(=O)c2ccccc12 | inactive | 
COc1ccc(/C=C(\C#N)C(=O)NCCCn2ccnc2)cc1 | inactive | 
CCN1/C(=C/C(=S)Nc2ccccc2)Sc2ccccc21 | inactive | 
Cc1ccnc(-n2sc3ccccc3c2=O)n1 | 14.1 µM (active) | 
CCOC(=O)Nc1ccccc1N1C(=O)c2ccccc2C1=O | inactive | 
CCOC(=O)C1=C(C(=O)OCC)C(C(=O)OCC)N(S(=O)(=O)C(F)(F)F)c2ccccc21 (centres undefined) | inactive | 
CCCCOC(=O)Cn1c(=O)n(CC(=O)OCCCC)c2cc(C)ccc21 | inactive | 

SMILES | Potency | activity, negative = inhibition
CCc1ccc(-n2c(SCc3cc(=O)n4cc(Br)ccc4n3)nc3[nH]ncc3c2=O)cc1 | inactive | 
O=c1[nH]cnc2c1c(-c1ccccc1)cn2-c1ccc(F)cc1 | inactive | 
N#C/C(=C\c1ccc(-c2cccc([N+](=O)[O-])c2)o1)C(=O)NCCN1CCOCC1 | inactive | 
CCOC(=O)c1ccc(NC(=O)Cn2cnc3cc(C)c(C)cc32)cc1 | inactive | 
COc1ccc(-c2nc(CS(=O)CC(=O)N3CCc4ccccc4C3)c(C)o2)cc1 (centres undefined) | inactive | 
S=c1[nH]nc(-c2ccccc2)n1/N=C/c1c[nH]c2ccccc12 | inactive | 
C/C(=N\NC(=S)NC1CCCCC1)c1ccc(C)o1 | inactive | 
CC1=C/C(=N\S(=O)(=O)c2ccccc2)C(C(C)C)=CC1=O | inactive | 
CCOC(=O)c1c(N)sc(C(C)=O)c1C | inactive | 
CN(C)C(=O)c1nc2ccc(Cl)cn2c1CNCc1cccc(OC(F)(F)F)c1 | inactive | 
O=c1[nH]n(-c2ccc([N+](=O)[O-])cc2)c(=O)c2ccccc12 | 14.1 µM (active) | 
NCCC(=O)c1ccccc1N | inactive | 
CC(C)=C(NC(=O)c1ccccc1)C(=O)N/N=C(\C)c1ccccc1O | inactive | 
NC(=O)c1nsc(C(=O)N(CC(=O)NCc2ccc(F)cc2)Cc2ccco2)c1N | inactive | 
Cc1cc2nc3c(=O)[nH]c(=O)nc-3n(C[C@H](O)[C@H](O)[C@H](O)CO)c2cc1C | 17.8 µM (active) | 
CCOC(=O)N1CCC(N(CCOC)C(=O)Nc2ccc(C)c(C)c2)CC1 | inactive | 
O=C(C1=C[C@H](C2CC2)C[C@H](OCc2ccc(CO)cc2)O1)N1CCN(Cc2ccccc2)CC1 | inactive | 
CCOC(=O)c1ccc(NC(=O)CSc2nnc(COc3ccccc3OC)n2C)cc1 | inactive | 
O=C1OCCN1C(=O)[C@H]1[C@H](c2ccc(Cl)cc2)C(c2cccc(Cl)c2)=NN1c1ccc(Br)cc1 | inactive | 
CCCCCCCC[n+]1cccc(C(=O)N2c3c(nc(N)[nH]c3=O)NC(C)C2C)c1 (centres undefined) | 11.2 µM (active) | 
O=C(c1ccccc1)c1ccc(OCC(O)CN2CCCC2)cc1 (centres undefined) | inactive | 
CN(c1ccccc1)S(=O)(=O)c1cc(C(=O)Nc2nc3ccccc3[nH]2)ccc1Cl | inactive | 
Cc1nc2c(c(=O)n1Cc1ccco1)c1nc3ccccc3nc1n2Cc1ccccc1 | inactive | 

Reference: PubChem BioAssay AID880 (National Center for Advancing Translational Sciences (NCATS), 2007)
